Reference: PubChem BioAssay (Tox21)
Several values for one entry are separate records, joined by “and”; a condition that tells them apart may be missing. Equal values may be shown once. Results filed as inconclusive are left out. Where a call stands in place of a potency, no number is given. Where a structure was tested more than once in an assay, its records may differ in their call. Activity calls are given as the source filed them. Calls follow the shape of the dose curve; as a rule, active = well fitted activation curve with a large enough effect in the repeat runs; inconclusive = weak or mixed curves; inactive = flat fitted curve, though single readings scatter.

Assay: A CellTox Green Cytotoxicity Assay to monitor cytotoxicity in HepG2 cells - 24 hour (AID 1224878); also: nearly all actives have a fitted effect of over 45% in size
Conditions: CellTox Green fluorescence; series mostly up to 76.8 µM; cytotoxicity: at the top concentration
Description: National Center for Advancing Translational Sciences [NCATS]
NIH Chemical Genomics Center [NCGC]
U.S. Environmental Protection Agency [EPA]
National Institutes of Environmental Health Sciences [NIEHS]
National Toxicology Program [NTP]
Cell-based models are critical for drug discovery. Determining the natural cytotoxic effects resulting from test compounds is an essential research activity. A CellTox Green Cytotoxicity Assay to monitor cytotoxicity in real time of continues cell culture during 40 hours of the compound treatment was used to screen Tox21 10K library compounds in HepG2 cells. CellTox Green Cytotoxicity Assay is a nonlytic, homogeneous, biofluorescent method to measure cytotoxicity in cell culture after experimental manipulation. The assay system uses a proprietary asymmetric cyanine dye that is excluded from viable cells but preferentially stains the dead cell's DNA. […] Viable cells produce no appreciable increases in fluorescence. Therefore, the fluorescence signal produced by the binding interaction with dead cell DNA is proportional to cytotoxicity.
The mixture of HepG2 cell suspension and reagents were dispensed at 600cells/6 ul/well in 1536-well tissue culture treated black solid bottom plates using a Multidrop dispenser. After the assay plates were incubated at a 37 C/5% CO2 incubator for 5 hours, 23 nL of compounds dissolved in DMSO, positive and negative controls was transferred to the assay plate by a pintool work station. The plates were incubated at 37 C for 40 hours. The fluorescence intensity were measured at 0h, 8h, 16h, 24h, 32h and 40h time points using ViewLux plate reader during compound treatment.
Potency is read from the fitted curve at half-maximal effect.

Row | Compound | Potency | cytotoxicity
1 | COc1ccccc1O | inactive | 
2 | NC(=O)NO | inactive | 
3 | COCCOCCOC |  | 0.483% (inactive)
4 | NC(=O)c1ccc([N+](=O)[O-])cc1Cl | inactive | 
5 | Nc1ccc(N=Nc2ccccc2)c(N)n1 | 34.9 µM (active) and 17.4 µM (active) | 
6 | C[C@]12C[C@H](O)[C@H]3[C@@H](CCC4=CC(=O)CC[C@@]43C)[C@@H]1CC[C@@H]2C(=O)CO | inactive | 
7 | C#C[C@]1(O)CC[C@H]2[C@@H]3CCC4=CC(=O)CC[C@@H]4[C@H]3CC[C@@]21CC | inactive and 38.9 µM (active) | 
8 | CCOCCO | inactive | 
9 | CC(=O)Oc1ccccc1C(=O)O | inactive | 
10 | Cc1ccc(O)c(-n2nc3ccccc3n2)c1 | inactive | 
11 | CCCCNC(=O)NS(=O)(=O)c1ccc(N)cc1 | inactive | 
12 | O=[N+]([O-])c1ccc(O)cc1 | inactive | 
13 | NC(N)=NC(N)=NCCc1ccccc1 | inactive | 
14 | O=C(O)CCCCC1CCSS1 (stereo not given) | inactive | 
15 | NCCNc1cccc2ccccc12 | 53.6 µM (active) and inactive | 
16 | CC(C)Cc1ccc(C(C)C(=O)O)cc1 (stereo not given) | inactive | 
17 | CC1=NN(c2ccccc2)C(=O)C1 | inactive | 
18 | CCCCOCCOCCOC(C)=O |  | 2.24% (inactive)
19 | O=C(O)CN(CC(=O)O)CC(=O)O | inactive | 
20 | N[C@@H](Cc1c[nH]c2ccc(O)cc12)C(=O)O | inactive | 

Row | Compound | Potency | cytotoxicity
21 | CCCCCCCC(=O)OCC(O)CO (stereo not given) |  | -10.2% (inactive)
22 | Cc1c(N(C)CS(=O)(=O)O)c(=O)n(-c2ccccc2)n1C | inactive | 
23 | CC(C)(C)NCC(O)c1ccc(O)c(CO)c1 (stereo not given) | inactive | 
24 | CN(C)C=O | inactive | 
25 | O=C1CCCCCN1 |  | 2.14% (inactive)
26 | CCCCCCCCCCCCCC(=O)OC(C)C | inactive | 
27 | COC(=O)c1ccc(O)cc1 | inactive | 
28 | CCOC(=O)C(C)(C)Oc1ccc(Cl)cc1 | inactive | 
29 | Cc1cccc(Nc2cc(Cl)nc(SCC(=O)O)n2)c1C | inactive | 
30 | OC[C@@H](O)[C@@H](O)[C@H](O)[C@H](O)CO | inactive | 
31 | CC(C)CC(C)CC(O)CC(C)C (stereo not given) |  | -1.23% (inactive)
32 | C=CCOC(=O)CC(C)C | inactive | 
33 | c1ccc2[nH]c(-c3cscn3)nc2c1 | inactive | 
34 | CCCCCCCCCCCCCCCCCC(=O)OCC(O)CO (stereo not given) | inactive | 
35 | Cc1cccc(C)c1O | inactive | 
36 | COCC(C)N (stereo not given) |  | 3% (inactive)
37 | Cc1c(N(C)C)c(=O)n(-c2ccccc2)n1C | inactive | 
38 | O=C1OC(c2ccc(O)cc2)(c2ccc(O)cc2)c2ccccc21 | inactive | 
39 | O=C(O)Cc1cccc2ccccc12 | inactive | 
40 | CCN1CCCC1=O | inactive | 
